# High-throughput results: PubChem, National Center for Advancing Translational Sciences (NCATS)
# Shown are actives, neighbours in structure and some others; about 0.18% of the full set was active somewhere.
# GFP derepression = derepresses silenced GFP locus in mouse C127i cells. mouse C127i GFP locus derepression, cytometry, 30 h. Potency, µM (doses to about 46.1 µM), for inactives: top-dose GFP derepression (activation). hit rate 0.09% among 68,000. AID 597; also: % of control where 0% means no effect
#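 Read-out is the number of GFP-positive cells, scored as fluorescent objects 20 to 120 um wide, reflecting derepression of a silenced CMV-GFP reporter in murine C127i cells after 30 h compound exposure at 37 C.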
# USP2a inhib = USP2a (human) protease inhibition; AID 927; hit rate 0.1% among 60,000; USP2a enzymatic assay, qHTS inhibition; Potency, µM (series often up to 38.3 µM), for the others: at the top dose activity change, negative = inhibition, hits mostly inhibitors; also: potency is read from the fitted curve at half-maximal effect; nearly all actives have a fitted effect of over 60% in size
# Target sequence (O75604 whole entry, looked up): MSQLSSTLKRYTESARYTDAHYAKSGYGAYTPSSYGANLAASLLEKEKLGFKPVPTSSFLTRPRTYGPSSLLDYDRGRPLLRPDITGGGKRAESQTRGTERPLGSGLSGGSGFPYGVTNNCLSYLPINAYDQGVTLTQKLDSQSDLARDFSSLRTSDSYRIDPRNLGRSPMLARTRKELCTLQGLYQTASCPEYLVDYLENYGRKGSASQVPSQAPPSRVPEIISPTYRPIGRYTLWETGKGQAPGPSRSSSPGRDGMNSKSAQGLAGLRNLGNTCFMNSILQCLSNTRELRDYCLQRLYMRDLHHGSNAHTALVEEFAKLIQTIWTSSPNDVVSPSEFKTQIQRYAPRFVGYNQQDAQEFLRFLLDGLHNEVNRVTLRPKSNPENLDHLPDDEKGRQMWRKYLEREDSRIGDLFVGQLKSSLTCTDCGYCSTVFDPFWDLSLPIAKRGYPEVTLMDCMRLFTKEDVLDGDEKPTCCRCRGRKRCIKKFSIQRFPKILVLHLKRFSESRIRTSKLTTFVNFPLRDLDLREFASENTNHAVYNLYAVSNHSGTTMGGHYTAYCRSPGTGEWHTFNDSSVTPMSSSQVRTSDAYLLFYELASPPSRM
#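 20 nM USP2 core + cpd, 30 min RT; add 20 nM Ub-PLA2/20 uM NBD C6-HPC; read Ex460/Em535 at 0 h and 2.5 h. Normalized to NEM; qHTS curve fit/classification.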
# Peg3 imprint = induces erasure of genomic imprints in mouse ES cells; hit rate 0.02% among 110,000; mouse ES Peg3-LacZ reporter, beta-gal luminescence, 40 h; Potency, µM (highest dose often 60.7 µM), for the others: at the top dose activity change, positive = activation, most hits filed as activators; also: potency is read from the fitted curve at half-maximal effect
#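 Each well holds 300 Peg3LacZ-Neo (maternal) female ES cells incubated 40 h at 37C, 5% CO2. LacZ is measured by BetaGlo luminescence, with AC50 and maximum efficacy derived from dose-response curves.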
# Ub-GFP proteasome = inhibits proteasome, raising ubiquitin-GFP reporter fluorescence; Ubiquitin-GFP reporter cells, proteasome inhibition, GFP fluorescence; response scale: untreated = 0%, 10 µM MG-132 = 100%; Potency, µM (top dose mostly 45.9 µM), without a hit: at the highest dose activation (GFP accumulation), usual class: activators; 67,000 tested, under 10 active; active = well fitted activation curve with a large enough effect, not every such curve was filed as active; inconclusive = small, poorly fitted or top-dose-only effect, or another doubt; inactive = no such curve, though single readings can be large or run the other way; also: potency is read from the fitted curve at half-maximal effect
#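 Proteasome blockade was scored as a rise in GFP-expressing U2OS cells carrying a ubiquitin(G76V)-GFP construct, imaged after 4 hr compound treatment at 37 °C across a 46 uM–2.9 nM series.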
# IkB signaling = suppresses IkB signaling in ABC-DLBCL reporter cells; ABC-DLBCL IkBa-CBG/CBR dual luciferase ratio, 4 h; response scale: scaled: untreated 0%, proteasome inhibitor 100%; Potency, µM (highest dose often 57.1 µM), for the others: at the top dose IkBa stabilization activation; hit rate 0.04% among 110,000; AID 445; active = well fitted curve in the direction sought with a large enough effect in the signal ratio, not every such curve was filed as active; inconclusive = small, poorly fitted or top-dose-only effect, or a change in a side signal; the % refers to the signal ratio;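 also: potency is read from the fitted curve at half-maximal effect; the direction sought is a rising ratio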
#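 Curves were fitted separately to fusion (green), unfused (red) and ratio luminescence, then classed by r2, magnitude and activity. Cells: OCI-Ly3, 4 h compound plus doxycycline at 37C; 10 uM MG-132 defined full response.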
# HBB splice mod = hemoglobin beta splicing modulation; HBB splicing reporter cell assay, activation; EGFP reporter with mutant IVS2-654 intron; response scale: normalised to 500 nM splice-correcting PNA; Potency, µM (series often up to 46.1 µM), for inactives: at the highest dose activation, most hits filed as activators; hit rate 0.06% among 65,000; also: potency is read from the fitted curve at half-maximal effect; 0% is about no effect
#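 HeLa cells stably expressing EGFP interrupted by mutant beta-globin intron 2 (IVS2-654), 500/well in 2% FCS. Treated with compound for 2 days at 37C. Splicing correction scored as total well GFP intensity (488 nm excitation, 500-520 nm emission); 500 nM antisense PNA served as control.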
# The depositor's hits bear a star; u = inconclusive; x = not tested or not shown; [ ] = another dose, or the depositor's remark. Unless noted, calls follow the shape of the dose curve; as a rule, active = well fitted curve in the direction sought with a large enough effect; inconclusive = small, poorly fitted or top-dose-only effect, or another doubt; inactive = no such curve, though single readings can be large; an effect the other way counts as inactive or inconclusive.
SMILES,GFP derepression,USP2a inhib,Peg3 imprint,Ub-GFP proteasome,IkB signaling,HBB splice mod
CCOC(=O)C1CCCN(c2c(C(=O)c3ccc(C)cc3)cnc3ccc(OCC)cc23)C1 (stereo not given),x,x,-5%[10.9 µM],x,u,x
CC/C=C1/OC(=O)c2ccccc21,x,x,4%,x,-4%,-1%
Cn1c(SCC(=O)c2ccccc2)nc2cccnc21,0%,-2%,-9%,-3%,9%,0%
CC(C)CCC[C@@H](C)[C@H]1CC[C@H]2[C@@H]3CC=C4C[C@@H](O)CC[C@]4(C)[C@H]3CC[C@]12C,x,x,-4%,x,x,x
CCOc1ccc(Nc2cc(C)nc(-n3nc(C)cc3C)n2)cc1,16µM*,8%,-33%,2%,2%,9%[0.369 µM]
CCC12CN3CC(C)(CN(C1)C3c1ccccc1C)C2=O (stereo not given),x,x,-12%[10.9 µM],x,u,x
COCCn1c(=O)c(-c2ccc(F)cc2)nc2cnc(Nc3cccc(OC)c3)nc21,3%[9.22 µM],126%,u,u,-3%[11.4 µM],20µM*
Cc1ccc(-n2nc3c([n+]2[O-])CCc2c-3no[n+]2[O-])cc1,15%,2µM*,-30%,0%,u,x
CCCCCCCCCCCCCCCCCC(=O)O[C@H](CC(=O)O)C[N+](C)(C)C,-1%,25%,x,-2%,-8%,3%
O=C(Cn1cnnn1)OCC(=O)c1ccc(Cl)s1,-2%,27%,-3%,-1%,u,13µM*
c1ccc(Nc2nc(-c3ccoc3)nc3ccccc23)cc1,-3%[9.22 µM],157%,4µM*,-6%,0%[11.4 µM],0%
CCOc1cc(C(Nc2cc(C)ccn2)c2ccc3cccnc3c2O)ccc1OC (stereo not given),x,x,-30%[10.9 µM],x,u,x
CC(=C1C2C=CC1C1C(=O)NC(=O)C21)c1ccccc1 (stereo not given),u,4%,-11%,-4%,25%,16µM*
Cc1ccccc1/C=C\C1=NCCN1,-2%,-9%,x,-2%,7%,-1%
NC(=O)C1=CN([C@@H]2O[C@@H](COP(=O)(O)OP(=O)(O)OC[C@@H]3O[C@H](n4cnc5c(N)ncnc54)[C@@H](OP(=O)(O)O)[C@@H]3O)[C@H](O)[C@@H]2O)C=CC1,0%,6%,x,3%,-5%,2%
COc1cc(C(=O)O[C@@H]2CC(C)=CC[C@@]3(C)CC[C@](O)(C(C)C)[C@H]23)ccc1O,-4%[9.22 µM],x,x,0%,1%[11.4 µM],x
O=C(O)c1cc(O)c2c(c1)[C@H]([C@H]1c3cc(C(=O)O)cc(O)c3C(=O)c3c(O[C@@H]4OC(CO)C(O)C(O)C4O)cccc31)c1cccc(O[C@@H]3OC(CO)C(O)C(O)C3O)c1C2=O (stereo not given in full),x,13µM*,-7%,x,x,x
COc1cccc(Nc2ncc3nc(C)c(=O)n(Cc4cccs4)c3n2)c1,19%[9.22 µM],183%,-4%,25%,-3%[11.4 µM],16µM*
COc1ccc(C(NC(C)=O)c2ccc3cccnc3c2O)c(OC)c1 (stereo not given),13µM*,13%,-29%,-3%,6%,-2%
CN(N=O)c1ccc(/C=C\c2ccnc3ccccc23)cc1,3%[9.22 µM],x,-12%[10.9 µM],0%[9.17 µM],1%[11.4 µM],2%[9.22 µM]
O=C(CC1Nc2ccccc2NC1=O)c1ccccc1 (stereo not given),0%,5%,-62%,-3%,u,6%
NCCNC(=S)S,6%[9.22 µM],x,-10%[10.9 µM],0%[9.17 µM],1%[11.4 µM],2%[9.22 µM]
OC[C@H](S)CS,3.2µM*,x,-3%[10.9 µM],4%[9.17 µM],u,2%[9.22 µM]
Nc1ncnc2c1ncn2[C@@H]1O[C@@H](CO)[C@H](O)[C@@H]1O,-2%,-3%,x,-5%,2%,1%
O=C(NCC1CCCO1)c1sc(=S)n2c1[nH]c(=O)c1ccc(C(=O)N3CCCCC3)cc12 (stereo not given),0%,2µM*,-14%,-4%,0%,-3%
COC(=O)[C@H]1[C@@H]2C[C@H]3c4[nH]c5ccccc5c4CCN3C[C@@H]2CC[C@@H]1O,2%[9.22 µM],x,x,5%,0%[11.4 µM],x
CN1CCN(c2ncc3nc(-c4cccs4)c(=O)n(-c4ccccc4)c3n2)CC1,3%[9.22 µM],113%,-1%,7%,1%[11.4 µM],2%
